The values below come from PubChem BioAssay (NCI).

Compounds without any hit were thinned out: in the full panel of roughly 83,000, 20% have a hit.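 Treatment: one concentration, 48 hours, 96-well format. Scoring: percent growth, with anything below 10 considered active.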 Unmarked numbers belong to inactive results. Active and inactive are the calls of the source.

This experiment has as its system CAKI-1 renal. Description: NCI-60 one-dose screen, 48 h (100 = growth as untreated, 0 = no growth, -100 = all killed). The settings on record: 10 µM unless noted.
On to `CN(C)c1ccc2nc3ccc(=[N+](C)C)c([N+](=O)[O-])c-3sc2c1`, for which the growth is 43.1%.
The value for `COc1cc(C(=O)/C=C/c2c(Cl)nc3sccn23)cc(OC)c1OC` was 84.9%; that for `CNc1ccc(Nc2cccc(C)c2)c2c1C(=O)c1ccccc1C2=O` was 131%; that for `Cc1cc(O)c(C2=NN(c3ccc(S(N)(=O)=O)cc3)C(c3ccccc3O)C2)cc1Cl` (configuration not stated) was -13.6% (active).
In the case of `CCN1C(=O)N(CC)C2Nn3c(s/c(=C4\C(=O)N(CCC(C)C)c5ccccc54)c3=O)=NC21` (configuration not stated) it was 51.3%; in that of `C=C(C)[C@@H]1CC[C@]2(N=C=O)CC[C@]3(C)[C@H](CC[C@@H]4[C@@]5(C)Cc6c([nH]c7ccccc67)C(C)(C)[C@@H]5CC[C@]43C)[C@@H]12`, 69.9%.
Take `O=C1CSC(c2c(Cl)cccc2Cl)N1c1nc(Cl)cc(=O)[nH]1` (configuration not stated): the growth is 117%.
The value for `COc1ccc(OC)c(/C=C/C(=O)N/N=C/c2ccccc2)c1` was 47.5%; that for `Oc1ccc(-c2nc3ccc4[nH]ncc4c3c3c2CCCC3)c2cccnc12` was -25.7% (active); that for `Cc1cc(O)c(C2=NN(c3ccc(S(N)(=O)=O)cc3)C(/C=C/c3ccccc3)C2)cc1Cl` (configuration not stated) was 48.7%.
The value for `COc1ccc(C2=Nn3c(nnc3-c3cc(Cl)cc(Cl)c3Cl)SC2)cc1` was 47.6%.
The value for `O=S(=O)(NCCCNc1cc(-c2c(-c3cccc(O)c3)nc3sccn23)ccn1)c1cccc2ccccc12` was 36.1%.
Take `c1cc(-c2nnc(SSc3ncnc4nc[nH]c34)o2)ccn1`: the growth was -6.89% (active).
The value for `CC[C@H](C)C(=O)O[C@H]1CCC=C2C=C[C@H](C)[C@H](CC[C@@H]3CC=CC(=O)O3)[C@H]21` was 90.5%; that for `COc1cc(CCC[P+](c2ccccc2)(c2ccccc2)c2ccccc2)c(OC)c(OC)c1OC` was 39.7%; that for `COc1ccc(C(=O)/C=C/c2sc(Cl)nc2Cl)cc1` was 27.4%.
In the case of `COc1ccc(C(=S)N2CCN(c3cccc(C)c3)CC2)cc1OC` it was 62.5%; in that of `Cc1cc2nc3ccc(N=Nc4ccc(N(C)C)cc4)cc3n(-c3ccccc3)c-2cc1=N`, -96.5% (active).
In the case of `CC(=O)CC(c1cccs1)c1c(-c2ccccc2)[nH]c2ccccc12` (configuration not stated) it was 39.4%; in that of `COc1ccc(-n2c(N)c(-c3nc4ccccc4[nH]3)cc(C#N)c2=O)cc1`, 92.3%; in that of `Cc1ncc(C(=O)Nc2ccc(CN3CCN(C)CC3)c(C(F)(F)F)c2)cc1C#Cc1ccc(N)nc1`, -71.1% (active).
For `COC(=O)/C=C1\S/C(=N\Nc2ccc([N+](=O)[O-])cc2[N+](=O)[O-])N(C2CCCCC2)C1=O`, the growth was 57.1%.
In the case of `COc1c(B(O)O)cc(F)cc1-c1nc2ccc3[nH]ncc3c2c2c1CCCC2` it was -5.6% (active).
For `CCCCCCN1C(=O)/C(=c2\sc3n(c2=O)C2C(NN=3)N(CC)C(=O)N2CC)c2ccccc21` (configuration not stated), the growth is 4.26% (active).
Take `S=c1nc(-c2ccccc2)oc(=NC2CCCCC2)n1C1CCCCC1`: the growth is 75.4%.
In the case of `CNC(=O)c1[nH]cc(-c2ccccc2)c1-c1cc(OC)c2c(c1OC)OCO2` it was 76.5%.
In the case of `CCCCCCN(CCCCCC)c1ccc(/C=C2/SC(=O)NC2=O)c(C)c1` it was 84.1%.
In the case of `CC(=O)OC[C@H]1OC(Sc2sc(C(=O)c3ccc(Br)cc3)c(N)c2-c2nc3ccccc3s2)[C@H](OC(C)=O)[C@@H](OC(C)=O)[C@H]1OC(C)=O` (some centres not stated) it was 67.6%; in that of `N#Cc1ccc(NC(=O)c2sc3nc4c(cc3c2N)C(=O)CCC4)cc1`, 93.3%; in that of `NS(=O)(=O)c1ccc(-n2nc(-c3ccc(Cl)cc3)c3ccccc3c2=O)cc1`, 95.9%.
For `COc1cccc(OC)c1C(=O)N[C@@H]1C(=O)N2[C@@H]1SC(C)(C)[C@@H]2C(=O)O`, the growth is 94.2%.
In the case of `N/C(=N\c1nc2ccccc2s1)NC(=O)Nc1cccc2ccccc12` it was 29.5%; in that of `COc1ccc(/C=C/c2c(C(=O)/C=C/c3ccc(C(F)(F)F)cc3)c(C)nc3ccccc23)cc1`, -38% (active); in that of `COc1c(B(O)O)cc(C)cc1-c1nc2ccc3[nH]ncc3c2c2c1CCCC2`, -31.8% (active).
The value for `COc1cc(C(=O)c2cc(C)c3[nH]c4ccc(O)cc4c3c2C)cc(OC)c1OC` was 24.5%; that for `COc1ccc(/C=C/c2c(C(=O)/C=C/c3ccc(Cl)cc3)c(C)nc3ccccc23)cc1` was 29.5%; that for `O=c1ccc(N=Nc2ccc([N+](=O)[O-])cc2)ccc1O` was 20.2%.
